# Source: PubChem (several laboratories)
# Autofluor counter: counter-screen for toxin protease inhibitors: compound fluorescence. compound autofluorescence counterscreen, microsphere flow cytometry; active compounds read high. fluorescence intensity (concentration not given with the values). 360,000 compounds, 3.1% hits. AID 624483; in the data active = fluorescence intensity above about 16000; inconclusive = no clear call, values can overlap the other calls
# Mtb FBA inh: Mtb FBA enzyme inhibitors, primary screen, biochemical, fluorescence, strain H37Rv; 360,000 compounds, 2.3% hits; purified M. tuberculosis FBA, fluorescence read-out; inhibition, % at 1 µM;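 note: 0% = vehicle and 100% = reference inhibitor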
# BoNT-F LC inh: BoNT/F light chain protease inhibitors, primary screen, biochemical, flow cytometry, MLPCN library; Botulinum neurotoxin type F light chain protease (Clostridium botulinum); AID 588497, 2011; Multiplex microsphere protease cleavage assay; 360,000 compounds, 0.22% hits; inhibition, % at 10 µM; in the data active = inhibition above about 35%, passing the limit was not always enough; inconclusive = no clear call, values can overlap the other calls; note: plate controls were buffer without enzyme for full effect and enzyme alone for no effect
# BoNT A protease: BoNT/A light chain protease inhibitors, primary screen, biochemical, flow cytometry, MLPCN library | inhibition, % at 10 µM | Botulinum neurotoxin type A light chain protease (Clostridium botulinum A str. ATCC 3502) | 360,000 compounds, 0.17% hits | multiplex microsphere protease substrate cleavage; in the data active = inhibition above about 30%; inconclusive = no clear call, values can overlap the other calls; note: plate controls were buffer without enzyme for full effect and enzyme alone for no effect
# GDH-TPI counter-1: GDH-TPI coupling enzyme inhibitors, primary screen, artefact control for M. tuberculosis FBA inhibitor project, biochemical, absorbance, full deck; GDH-TPI coupled enzyme counterscreen, NADH absorbance; inhibition, % at 4.8 µM; 360,000 compounds, 1.2% hits; in the data active = inhibition above about 30%;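 note: 0% = DMSO wells and 100% = wells lacking the enzyme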
# Anthrax LF inh2: Bacillus anthracis LF protease inhibitors, primary screen, biochemical, multiplex microsphere, MLPCN library; 360,000 compounds, 0.12% hits; inhibition, % at 10 µM; multiplex microsphere protease cleavage assay; in the data active = inhibition above about 30%; inconclusive = no clear call, values can overlap the other calls; note: plate controls were buffer without enzyme for full effect and enzyme alone for no effect
# Target sequence (P15917 whole entry, looked up): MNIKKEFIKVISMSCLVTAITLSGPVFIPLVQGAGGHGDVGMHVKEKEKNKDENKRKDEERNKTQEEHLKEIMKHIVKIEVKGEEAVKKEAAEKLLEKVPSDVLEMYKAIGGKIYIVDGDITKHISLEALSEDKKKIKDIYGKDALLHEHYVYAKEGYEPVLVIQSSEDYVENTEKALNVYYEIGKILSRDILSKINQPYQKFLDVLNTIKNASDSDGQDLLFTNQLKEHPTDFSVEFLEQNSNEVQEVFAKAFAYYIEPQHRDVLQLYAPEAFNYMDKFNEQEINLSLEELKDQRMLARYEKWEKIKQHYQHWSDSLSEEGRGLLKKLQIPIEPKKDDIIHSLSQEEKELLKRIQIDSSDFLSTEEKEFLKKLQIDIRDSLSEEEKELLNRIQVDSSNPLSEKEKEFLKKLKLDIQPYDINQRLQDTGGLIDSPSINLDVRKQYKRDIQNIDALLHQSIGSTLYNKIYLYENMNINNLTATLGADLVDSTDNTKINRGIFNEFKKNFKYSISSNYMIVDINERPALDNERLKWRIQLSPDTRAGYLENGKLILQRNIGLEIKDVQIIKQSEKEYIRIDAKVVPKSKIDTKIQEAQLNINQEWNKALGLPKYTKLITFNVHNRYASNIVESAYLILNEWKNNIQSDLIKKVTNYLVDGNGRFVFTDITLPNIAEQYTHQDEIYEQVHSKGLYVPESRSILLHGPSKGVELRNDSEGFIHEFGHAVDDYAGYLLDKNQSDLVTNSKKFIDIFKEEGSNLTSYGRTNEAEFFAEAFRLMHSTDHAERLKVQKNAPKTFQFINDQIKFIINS
# Mtb FBA inh conf: M. tuberculosis aldolase blockers, biochemical, fluorescence, strain H37Rv, confirmation; shares compounds with Mtb FBA inh; purified M. tuberculosis FBA, fluorescence read-out; inhibition, % at 1 µM; 5,600 compounds, 78% hits; AID 651616, 2012;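 note: 0% = vehicle wells and 100% = reference inhibitor wells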
# GDH-TPI counter-2: GDH-TPI coupling enzyme inhibitors, artefact control for M. tuberculosis FBA inhibitor project, biochemical, fluorescence, high throughput; GDH-TPI coupled enzyme counterscreen; inhibition, % at 1 µM; AID 652141, 2013; 5,600 compounds, 81% hits; shares compounds with Mtb FBA inh; in the data active = inhibition above about 10%
# Starred values were filed as active, the others as inactive; ? = inconclusive; · = no result shown; + = active, no number; ! = not confirmed by another sample. Sampled rows, rich in hits. Any-hit rate of the full collection: about 6.6%. Cut-off read from the data, not from the text of the source, unless noted: active = inhibition above about 27%; inactive = the rest.
SMILES,Autofluor counter,Mtb FBA inh,BoNT-F LC inh,BoNT A protease,GDH-TPI counter-1,Anthrax LF inh2,Mtb FBA inh conf,GDH-TPI counter-2
CCCCc1cc(=O)oc2cc(C)cc(OC(C)C(=O)NCc3cccnc3)c12 (configuration not stated),6018,55.8*,1.2,0.0,-4.7,0.5,55.3*,43.2*
O=C(O)c1ccccc1NCc1cccnc1,3663,5.1,?,0.8,-2.1,11.9,·,·
CCOC(=O)c1ccc(NC(=O)c2nc[nH]c2C(=O)N[C@H](C)CO)cc1,3043,-1.3,0.9,-0.1,10.9,-4.0,·,·
CCOc1ccc(NC(=O)c2ccc(F)cc2F)cc1,3090,-3.1,6.4,-0.3,8.5,7.3,·,·
Cc1ccc(S(=O)(=O)N2C[C@]3(O)C[C@@H]4C(=O)N(c5ccccc5)C(=O)[C@@H]4C[C@]3(OC(=O)Nc3c(C)noc3C)C2)cc1,3630,3.4,0.0,0.1,-0.9,0.0,·,·
C[C@@H](NC(=O)c1cc2c([nH]c3ccccc32)c(-c2ccccc2)n1)C(=O)O,3535,29.1*,24.8,-0.6,6.6,-8.2,70.5*,61.0*
CCN(CC)C(=O)Cc1c(O)c2ccccc2[nH]c1=O,4393,29.4*,5.9,-0.1,19.5,2.2,97.6*,70.2*
CC(C)(CO)NS(=O)(=O)c1ccc2c(c1)oc(=O)c1cc(S(=O)(=O)NC(C)(C)CO)ccc12,2598,81.0*,3.0,0.5,9.1,1.7,4.6,-10.0
Cc1ccc(-c2nnc(SCC(=O)OC(C)C)n2N)cc1,9130,6.5,3.1,1.2,-1.6,5.0,·,·
CCCCc1cc(=O)oc2cc(C)cc(OCC(=O)NCc3ccncc3)c12,5189,81.1*,3.3,1.5,6.6,-0.1,139.1*,108.1*
C=CCNc1nc(NCc2ccccc2)c(C#N)c2c1CN(C)CC2,4869,71.4*,-3.5,0.0,13.7,-6.0,58.5*,51.8*
CC1(C)Oc2ccc3ccc(=O)oc3c2[C@H](O)[C@H]1O,4094,57.6*,3.1,-0.3,17.9,-4.7,68.9*,58.5*
CC(C)c1c(O)ccc2c1CC[C@H]1C(C)(C)CCC[C@]21C,5290,-3.3,3.7,-0.1,2.6,-7.5,·,·
Cc1ccc(C2Nc3ccccc3-c3nc4ccccc4n32)o1 (configuration not stated),10577,82.2*,-6.1,-0.4,0.8,0.1,119.2*,95.2*
Nc1nc(-c2c(Cl)cccc2Cl)no1,5910,1.0,3.6,0.2,-1.6,-2.3,·,·
O=S(=O)(c1ccc2oc3ccccc3c2c1)N1CCCC1,4663,1.2,8.3,-0.5,1.1,1.6,·,·
Nc1ncnc2nc(-c3ccccc3)[nH]c12,3896,68.7*,-6.8,-0.3,2.6,-2.3,4.0,-1.6
CCC(CC)CN1C(N(C)C)=NC[C@@H]1CC(C)C,3075,4.7,11.0,0.0,6.5,-7.7,·,·
CCOC(=O)c1n[nH]n2c1nc(=O)c1ccccc12,6538,32.5*,-29.9,-2.4,3.4,1.8,116.3*,108.3*
CCc1ccc(Nc2ncc3c(n2)CC(C)(C)CC3=O)cc1,4521,34.6*,?,-0.1,17.0,-16.8,+,172.4*
CCOC(=O)c1ccc(NC(=O)C(=O)NCCc2ccc(OC)cc2)cc1,3729,50.4*,3.6,0.4,-2.5,2.5,115.9*,106.3*
COc1ccccc1C1c2[nH]c3ccccc3c2C[C@H]2C(=O)N(C3CCN(Cc4ccccc4)CC3)CC(=O)N12 (some centres not stated),4061,-1.6,-0.6,-0.9,-1.4,6.6,·,·
Oc1ccccc1C(=S)N1CCCCC1,2874,-1.5,-9.4,0.1,-11.0,-6.1,·,·
OCc1ccccc1-c1cnc2cccnn12,3583,105.4*,-2.0,-0.3,8.8,2.2,113.3*,86.5*
Cc1ccc(C)c(/C=N/n2cc(-c3ccccc3)[nH]c2=S)c1,4040,43.4*,1.0,0.6,1.2,-3.6,+,+
SMILES,Autofluor counter,Mtb FBA inh,BoNT-F LC inh,BoNT A protease,GDH-TPI counter-1,Anthrax LF inh2,Mtb FBA inh conf,GDH-TPI counter-2
COc1ccc(S(=O)(=O)Nc2c(C)cc(C)cc2C)c2cccnc12,5617,4.6,-9.8,-0.5,4.7,3.3,·,·
CCOC(=O)CCCCCN1C(=O)c2cccc3cccc(c23)C1=O,4076,28.2*,2.7,-2.2,19.3,-3.6,113.4*,66.6*
CCOC(=O)c1c(C)nc(C)c(C(=O)OCC)c1-c1ccccc1,9531,-3.7,3.6,0.9,-10.1,0.2,·,·
CC1CCC(NC(=O)C2CC(=O)N(c3ccc4c(c3)OCCO4)C2)CC1 (configuration not stated),4697,3.2,-6.2,-0.1,-1.9,-4.9,·,·
COc1ccccc1-c1nc(SCC(=O)N2CCC(C(N)=O)CC2)n[nH]1,4122,0.0,2.6,-0.6,0.4,-1.0,·,·
COC(=O)N/N=C/c1cc(N=Nc2ccccc2Cl)ccc1O,3962,-11.6,-4.8,0.0,9.9,1.4,·,·
O=S(=O)(c1ccc(Cl)cc1)N1CN2CCN(C2)C1,9462,-1.7,-6.5,-1.0,7.7,-6.8,·,·
COc1cccc(C2(C)NC(=O)N(CC(=O)Nc3ccc(N4CCOCC4)cc3)C2=O)c1 (configuration not stated),3700,-4.5,-13.0,-0.2,5.6,-3.6,·,·
CN(C(=O)COC(=O)CCCN1C(=O)c2cccc3cccc(c23)C1=O)C1CCS(=O)(=O)C1 (configuration not stated),6082,28.8*,7.0,1.9,13.2,2.5,144.2*,99.7*
CCCN(CCC)CCCNC(=O)c1cc2c(=O)n(CC)c3ccccc3c2s1,3661,27.3*,-5.0,-0.8,17.0,1.6,+,+
CCCc1cc(=O)oc2c(C)c(OCC(=O)N3CCC(C(=O)O)(c4ccccc4)CC3)ccc12,4017,31.9*,-9.0,0.3,8.3,-2.2,102.9*,90.6*
Oc1ccccc1CNc1cnc2ccccc2c1,8173,39.6*,-7.4,-0.9,13.1,-3.9,5.1,3.2
N#Cc1cc2cc3c(cc2nc1N1CCCCC1)OCCO3,3837,47.5*,-31.6,20.9,13.0,17.4,55.3*,41.9*
O=C(N/N=C/c1ccc2c(c1)OCO2)c1cccc(NC(=O)c2ccccc2Cl)c1,4313,4.5,3.1,0.4,17.0,13.6,·,·
